Twelve compounds from PubChem BioAssay (NCI) can be followed below.

Values joined by “and” are separate entries in the source; they are usually repeats but may differ in a detail not shown here. Identical values can stand only once. This is part of a sample that, as a whole, favours compounds with a hit. Of some 83,000 tested, about 20% had one in any assay.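 Activity criterion: percent growth below 10, measured after cells in 96-well plates were exposed to a single compound concentration for 48 hours.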 Active and inactive are the calls of the source.

Some test systems named below: DU-145 prostate; K-562 leukemia; MALME-3M melanoma; MDA-MB-231 breast; RXF 393 renal; SF-268 CNS; SF-295 CNS; SF-539 CNS; UACC-257 melanoma; M14 melanoma.
What all share (experiment): NCI-60 one-dose screen, 48 h (100 = growth as untreated, 0 = no growth, -100 = all killed)
Common to all, as to settings: 10 µM unless noted

Take `Nc1ccc(/C=N/Nc2ccnc3c(N)cccc23)c2cccnc12`: the growth is -49.1% (active) in the assay on DU-145 prostate; -55.7% (active) with K-562 leukemia; 104% (inactive) in the assay with MALME-3M melanoma; -66.6% (active) in the assay with MDA-MB-231 breast; -72.5% (active) with RXF 393 renal; -61.8% (active) with SF-268 CNS. Moreover, the growth is -75.6% (active) with SF-295 CNS, -94.9% (active) with SF-539 CNS, 88.1% (inactive) with UACC-257 melanoma and -78.6% (active) in the assay on M14 melanoma.
For the compound `COc1cc(-c2nn(-c3cccc(NC(=O)CCN4CCN(C)CC4)c3)cc2-c2ccncc2)ccc1Cl`, the growth in the assay with DU-145 prostate was 3.19% (active); in the assay on K-562 leukemia, -10.4% (active); in the assay with MALME-3M melanoma, 38% (inactive); in the assay with MDA-MB-231 breast, 39.9% (inactive); in the assay on RXF 393 renal, 18.6% (inactive); with SF-268 CNS, 31.5% (inactive). Further, the growth was -6.03% (active) in the assay on SF-295 CNS, -19.6% (active) with SF-539 CNS, 39.3% (inactive) in the assay with UACC-257 melanoma and -41.6% (active) with M14 melanoma.
For the compound `COc1ccc(Oc2nc(Nc3ccc(N4CCOCC4)cc3)ncc2NC(=O)c2cc(OC)cc(OC)c2)cc1`, the growth is 98.7% (inactive) with DU-145 prostate; 58.3% (inactive) in the assay with K-562 leukemia; 108% (inactive) with MALME-3M melanoma; 85.2% (inactive) in the assay with MDA-MB-231 breast; 52.3% (inactive) in the assay on RXF 393 renal; 90% (inactive) in the assay on SF-268 CNS. Also, the growth was 94% (inactive) with SF-295 CNS, 87.2% (inactive) in the assay with SF-539 CNS, 99% (inactive) in the assay with UACC-257 melanoma and 91.4% (inactive) with M14 melanoma.
In the case of `N=C(N)c1ccc(-c2ccc(-c3ccc(F)cc3)s2)nc1`, the growth was 81.5% (inactive) with DU-145 prostate; 0.099% (active) in the assay on K-562 leukemia; 89.5% (inactive) in the assay with MALME-3M melanoma; 57.1% (inactive) in the assay with MDA-MB-231 breast; 80.1% (inactive) in the assay on RXF 393 renal; 87.6% (inactive) in the assay with SF-268 CNS. For the same compound, the growth with SF-295 CNS is 79.5% (inactive); in the assay with SF-539 CNS, 79.6% (inactive); in the assay with UACC-257 melanoma, 93% (inactive); with M14 melanoma it was 76.1% (inactive).
In the case of `CCOC(=O)c1nc2c3ccccc3cnn2c1C(=O)c1ccc(OC)cc1`, the growth in the assay on DU-145 prostate was 105% (inactive); in the assay on K-562 leukemia, 96.9% (inactive); in the assay with MALME-3M melanoma it was 102% (inactive); in the assay on MDA-MB-231 breast, 81.7% (inactive); in the assay with RXF 393 renal it was 106% (inactive); in the assay on SF-268 CNS, 103% (inactive). In addition, the growth in the assay on SF-295 CNS is 98.7% (inactive); with SF-539 CNS it was 97.7% (inactive); in the assay on UACC-257 melanoma, 95.4% (inactive); in the assay on M14 melanoma, 101% (inactive).
As to `COc1ccc(Cn2cc(C(=O)Nc3cccnc3Nc3ccccc3)nn2)cc1`, the growth in the assay on DU-145 prostate is 103% (inactive); in the assay on K-562 leukemia, 108% (inactive); in the assay on MALME-3M melanoma, 120% (inactive); in the assay with MDA-MB-231 breast, 86.4% (inactive); with RXF 393 renal it was 103% (inactive); in the assay with SF-268 CNS, 96% (inactive). Moreover, the growth in the assay with SF-295 CNS was 102% (inactive); in the assay on SF-539 CNS it was 95.6% (inactive); with UACC-257 melanoma, 110% (inactive); in the assay on M14 melanoma, 106% (inactive).
For the compound `CC(=O)N1N=C(c2ccc(F)cc2)CC1c1sc(N(C)Cc2ccccc2)nc1Cl` (stereo not given), the growth is 103% (inactive) in the assay on DU-145 prostate; 75.1% (inactive) in the assay with K-562 leukemia; 102% (inactive) in the assay with MALME-3M melanoma; 101% (inactive) in the assay on MDA-MB-231 breast; 101% (inactive) in the assay with RXF 393 renal; 87.1% (inactive) in the assay with SF-268 CNS. Moreover, the growth is 97.6% (inactive) with SF-295 CNS, 104% (inactive) in the assay on SF-539 CNS, 118% (inactive) in the assay with UACC-257 melanoma and 95.2% (inactive) with M14 melanoma.
Take `O=C(NNc1ccccc1)c1ccccc1`: the growth is 98.1% (inactive) and 71.3% (inactive) in the assay on DU-145 prostate; 18% (inactive) and 19.8% (inactive) in the assay with K-562 leukemia; 99.2% (inactive) in the assay with MALME-3M melanoma; 70.6% (inactive) and 53.6% (inactive) in the assay with MDA-MB-231 breast; 123% (inactive) in the assay with RXF 393 renal; 78.9% (inactive) and 58.7% (inactive) in the assay on SF-268 CNS. Besides, the growth with SF-295 CNS is 64.5% (inactive); in the assay with SF-539 CNS, 95.1% (inactive) and 96.7% (inactive); in the assay on UACC-257 melanoma, 56.8% (inactive) and 81.2% (inactive); with M14 melanoma, 53.9% (inactive) and 38.5% (inactive).
Consider `O=C(/C=C/C12c3ccccc3C(c3ccccc31)C1C(=O)NC(=O)C12)c1ccncc1` (stereo not given), for which the growth in the assay with DU-145 prostate was 13% (inactive); with K-562 leukemia, 6.6% (active); in the assay on MALME-3M melanoma it was 37.1% (inactive); with MDA-MB-231 breast, 15% (inactive); in the assay on RXF 393 renal, 13.4% (inactive); with SF-268 CNS it was 10.2% (inactive). The growth with SF-295 CNS is 28.4% (inactive); in the assay on SF-539 CNS, 5.79% (active); with UACC-257 melanoma, 32.3% (inactive); in the assay with M14 melanoma, 20.3% (inactive).
As for `CCCCCCCCn1ccc2cc(NC(=O)CN3CCN(c4nc(C)cc(N5CCCCC5)n4)CC3)ccc21`, the growth in the assay with DU-145 prostate is 95.2% (inactive); in the assay with K-562 leukemia, 56% (inactive); with MALME-3M melanoma it was 112% (inactive); in the assay with MDA-MB-231 breast, 85.7% (inactive); in the assay on RXF 393 renal, 86.9% (inactive); in the assay with SF-268 CNS, 93.3% (inactive). For the same compound, the growth is 103% (inactive) in the assay with SF-295 CNS, 105% (inactive) in the assay on SF-539 CNS, 115% (inactive) with UACC-257 melanoma and 90.6% (inactive) in the assay with M14 melanoma.
`O=C(CCl)n1nnnc1Cc1ccccc1`: the growth in the assay with DU-145 prostate was 110% (inactive); with K-562 leukemia, 83.4% (inactive); in the assay with MALME-3M melanoma, 106% (inactive); with MDA-MB-231 breast, 92.9% (inactive); with RXF 393 renal it was 112% (inactive); in the assay with SF-268 CNS, 106% (inactive). In addition, the growth in the assay with SF-295 CNS was 90.7% (inactive); in the assay on SF-539 CNS, 92.2% (inactive); with UACC-257 melanoma, 88.7% (inactive); in the assay on M14 melanoma, 98.6% (inactive).
Turning to `Cc1ccc(C(=O)c2ccc(CC(=O)N=Nc3c(O)[nH]c4ccc(OC(F)(F)F)cc34)n2C)cc1`, the growth with DU-145 prostate was 102% (inactive); in the assay with K-562 leukemia it was 92.5% (inactive); in the assay with MALME-3M melanoma, 126% (inactive); with MDA-MB-231 breast it was 92.4% (inactive); with RXF 393 renal, 104% (inactive); in the assay with SF-268 CNS, 93.2% (inactive). Further, the growth was 101% (inactive) in the assay on SF-295 CNS, 102% (inactive) in the assay on SF-539 CNS, 102% (inactive) in the assay on UACC-257 melanoma and 97.6% (inactive) in the assay with M14 melanoma.
